# Screens: PubChem, C. David Weaver Laboratory, Vanderbilt University
# GIRK2 act = activators of human GIRK2 potassium channels | 0.05% of 63,000 active | G protein-activated inward rectifier potassium channel 2 (Homo sapiens), P48051 | HEK293-GIRK2 thallium flux, Thallos fluorescence, MPD | AID 1259325, 2017 | calls only for hits at 25 µM; call rule not given here
# Target sequence (P48051 whole entry, looked up): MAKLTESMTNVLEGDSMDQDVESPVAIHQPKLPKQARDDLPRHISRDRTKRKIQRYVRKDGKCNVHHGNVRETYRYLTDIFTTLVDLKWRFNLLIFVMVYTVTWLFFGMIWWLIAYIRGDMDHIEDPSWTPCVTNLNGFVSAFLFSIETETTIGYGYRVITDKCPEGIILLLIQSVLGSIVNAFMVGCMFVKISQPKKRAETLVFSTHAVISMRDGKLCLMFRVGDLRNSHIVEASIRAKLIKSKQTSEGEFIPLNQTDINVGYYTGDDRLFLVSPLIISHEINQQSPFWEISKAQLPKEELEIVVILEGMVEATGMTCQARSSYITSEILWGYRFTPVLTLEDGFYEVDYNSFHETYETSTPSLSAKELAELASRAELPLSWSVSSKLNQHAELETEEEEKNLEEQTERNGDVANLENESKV
# * hit, by the source's call; i = inactive; + = active, no number. The full list was thinned out, with hits kept by preference.
SMILES,GIRK2 act
Cc1ccc(Cl)c2sc(N3CCN(C(=O)Nc4cccs4)CC3)nc12,i
C=C(C)Cn1c(=O)c2c(nc3n(-c4ccccc4OCC)c(C)cn23)n(C)c1=O,i
CC(=O)c1cccc(Nc2ccnc3ccc(F)cc23)c1,i
Cc1ccccc1-n1nnc(C(=O)N2CCN(S(C)(=O)=O)CC2)c1-c1ccncc1,i
O=C(Nc1ccc(F)cc1)c1nnn(-c2ccccc2Cl)c1-c1ccccn1,i
Cc1ccc(S(=O)(=O)N2CCCCC2CCNC(=O)Nc2cccs2)cc1 (stereo not given),i
COc1cc(/C=C/C(=O)N(CCc2cccs2)Cc2ccoc2)cc(OC)c1OC,i
COc1ccc(C)c2sc(N3CCN(C(=O)Cn4c(=O)oc5ccccc54)CC3)nc12,i
CC1CCCN(c2ncc(C(=O)NCc3ccccc3)c(N)n2)C1 (stereo not given),i
Cc1[nH]ncc1CNC(=O)c1nnn(-c2ccccc2Cl)c1-c1ccccn1,i
CC(O)(CNC(=O)C(=O)Nc1ccon1)c1ccco1 (stereo not given),i
Nc1c(-c2nc(-c3ccc(Cl)cc3)cs2)nnn1-c1cccc(F)c1,i
O=C(CSc1nc(-c2ccccc2)[nH]c1-c1ccc(F)cc1)NCC1CCCO1 (stereo not given),+
Cc1cccnc1NC(=O)C(C)n1nc(-c2cccs2)ccc1=O (stereo not given),i
CS(=O)(=O)c1ccc2nc(N(Cc3ccco3)C(=O)C3CCCCC3)sc2c1,+
CC(=O)Nc1ccc(S(=O)(=O)NCCc2cc(C)no2)cc1,i
Cc1ccccc1-n1nnc(C(=O)NCc2ccc(Br)cc2)c1-c1ccncc1,i
COc1cc(/C=C2\SC(=S)N(c3cccc(O)c3)C2=O)ccc1O,i
